Compounds without any hit were thinned out: in the full panel of roughly 83,000, 20% have a hit.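 Values shown are percent growth following 48 h exposure of cells in 96-well plates to a single concentration of compound; below 10 was considered active.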 Values without a mark were called inactive. The source made the active and inactive calls.
Legend:
Test in all cases: NCI-60 one-dose screen, 48 h (100 = growth as untreated, 0 = no growth, -100 = all killed)
Conditions in all cases: 10 µM
HCT-15 colon = tested on: HCT-15 colon
HT29 colon = tested on: HT29 colon
SNB-75 CNS = tested on: SNB-75 CNS
SNB-19 CNS = tested on: SNB-19 CNS
U251 CNS = tested on: U251 CNS
PC-3 prostate = tested on: PC-3 prostate
SK-MEL-5 melanoma = tested on: SK-MEL-5 melanoma
UACC-62 melanoma = tested on: UACC-62 melanoma
LOX IMVI melanoma = tested on: LOX IMVI melanoma
SK-MEL-28 melanoma = tested on: SK-MEL-28 melanoma
SK-MEL-2 melanoma = tested on: SK-MEL-2 melanoma
SN12C renal = tested on: SN12C renal
UO-31 renal = tested on: UO-31 renal
TK-10 renal = tested on: TK-10 renal
ACHN renal = tested on: ACHN renal
CAKI-1 renal = tested on: CAKI-1 renal
A498 renal = tested on: A498 renal
CCRF-CEM leukemia = tested on: CCRF-CEM leukemia
MOLT-4 leukemia = tested on: MOLT-4 leukemia

| SMILES | growth (HCT-15 colon) | growth (HT29 colon) | growth (SNB-75 CNS) | growth (SNB-19 CNS) [%] | growth (U251 CNS) | growth (PC-3 prostate) | growth (SK-MEL-5 melanoma) | growth (UACC-62 melanoma) | growth (LOX IMVI melanoma) | growth (SK-MEL-28 melanoma) [%] | growth (SK-MEL-2 melanoma) | growth (SN12C renal) [%] | growth (UO-31 renal) | growth (TK-10 renal) | growth (ACHN renal) | growth (CAKI-1 renal) [%] | growth (A498 renal) | growth (CCRF-CEM leukemia) | growth (MOLT-4 leukemia) |
| --- | --- | --- | --- | --- | --- | --- | --- | --- | --- | --- | --- | --- | --- | --- | --- | --- | --- | --- | --- |
| CC(=O)O[C@H]1CC[C@@]2(C)[C@@H](CC[C@@H]3[C@@H]2CC[C@]2(C)C=C(C=O)C[C@@H]32)C1 | 27.5% | 31.4% | 69.5% | 82.5 | 22.9% | 62.5% | 75.7% | 78.8% | -71% (active) | 70 | 73.7% | 58.9 | 93% | 120% | 95% | 91 | 94.9% | -20.8% (active) | -29.1% (active) |
| CCn1nc(-c2ccc(C(=O)OC)cc2)nc2c(=O)n(C)c(=O)nc1-2 | 64.1% | 70.7% | -44% (active) | 56.8 | 41.5% | 57.3% | 87% | 50.5% | 55.5% | 77.7 | 96.6% | 76.6 | 49.9% | 85.7% | -53.4% (active) | 63.7 | 108% | 83.9% | 101% |
| NC(N)=NS(=O)(=O)c1ccc(Nc2ccc3nnc(-c4ccncc4)n3n2)cc1 | 100% | 104% | 90.4% | 94.3 | 104% | 107% | 98.3% | 97.1% | 97.2% | 107 | 131% | 94.6 | 78.6% | 112% | 101% | 106 | 95.5% | 109% | 101% |
| Nc1nc2c(nnn2C2CC(O)C(CO)O2)c(=O)[nH]1 (configuration not stated) | 41.6% | 51.4% | 61.8% | 94.3 | 54.3% | 26.5% | 87% | 25% | 19.5% | 87.5 | 42.8% | 45.3 | 30.9% | 59.2% | 23.3% | 32.4 | 55.7% | 19.4% | 30.4% |
| O=C(Nc1cccc(Cl)c1)Nc1cc2ncncc2cc1OCc1cccc(F)c1 | 0.775% (active) | 0.74% (active) | 21.1% | 22.9 | 6.99% (active) | 9.57% (active) | -88.5% (active) | -18.4% (active) | 21.4% | 20.9 | -24.3% (active) | 21.7 | 9.37% (active) | -3.16% (active) | 3.47% (active) | 14.6 | -9.36% (active) | 2.81% (active) | 4.84% (active) |
| Nc1ncncc1-c1ccc(F)cc1 | 103% | 113% | 85.3% | 106 | 103% | 103% | 104% | 107% | 98.7% | 115 | 132% | 107 | 103% | 116% | 108% | 98.5 | 95.2% | 109% | 98.4% |
| COc1cc(Cl)cc(-c2nn(-c3cccc(NC(=O)Nc4cccc(C(F)(F)F)c4)c3)cc2-c2ccncc2)c1 | 7.83% (active) | 5.75% (active) | 12.5% | 16.1 | 4.59% (active) | -9.92% (active) | 5.3% (active) | -11.5% (active) | 4.64% (active) | 14.1 | -36.7% (active) | 13.9 | -4.59% (active) | 23.4% | 5.44% (active) | 16.1 | -6.74% (active) | 3.34% (active) | -9.16% (active) |
| C[C@]12CC[C@H]3[C@@H](CC=C4C[C@@H](O)CC[C@@]43C)[C@@H]1CC[C@@H]2C(=O)C/C=N/O | 86.4% | 81.1% | 85.4% | 95.1 | 83.8% | 71.9% | 92.8% | 88.6% | 82% | 106 | 95.9% | 91.7 | -94.6% (active) | 99.5% | 89.4% | 83.2 | 90.1% | 71.8% | 69.2% |

— PubChem BioAssay (NCI)
